Experiment [1] concerns the target T1, 3-phosphoinositide-dependent protein kinase 1 (Homo sapiens) (UniProt O15530).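 Note: values are mean inhibition of PDK1.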
T1 sequence (whole entry): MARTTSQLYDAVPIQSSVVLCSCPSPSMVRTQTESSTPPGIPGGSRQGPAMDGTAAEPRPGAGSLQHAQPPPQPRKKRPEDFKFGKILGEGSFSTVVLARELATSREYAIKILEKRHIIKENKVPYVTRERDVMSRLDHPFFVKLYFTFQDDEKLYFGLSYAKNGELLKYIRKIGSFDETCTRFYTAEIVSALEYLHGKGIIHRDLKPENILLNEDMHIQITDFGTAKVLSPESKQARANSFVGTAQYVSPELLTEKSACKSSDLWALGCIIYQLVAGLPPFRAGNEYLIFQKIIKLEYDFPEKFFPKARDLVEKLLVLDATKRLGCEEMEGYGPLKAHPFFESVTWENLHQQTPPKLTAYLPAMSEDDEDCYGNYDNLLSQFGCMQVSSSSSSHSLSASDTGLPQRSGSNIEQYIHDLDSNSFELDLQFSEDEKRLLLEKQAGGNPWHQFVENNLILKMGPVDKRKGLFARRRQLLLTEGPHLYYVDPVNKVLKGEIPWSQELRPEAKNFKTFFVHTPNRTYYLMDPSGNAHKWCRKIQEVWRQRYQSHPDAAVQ
Conditions: at 0.1 µM.

For experiment [2], the target named is cAMP-dependent protein kinase catalytic subunit alpha (Homo sapiens) (UniProt P17612). Conditions: at 0.1 µM.
Experiment [3] shares this target. Conditions: at 1 µM.
The target in experiment [4] is Protein kinase C alpha type (Homo sapiens) (UniProt P17252). The following applies: at 0.1 µM.
For experiment [5] the target is unchanged. Conditions: at 1 µM.
The target of experiment [6] is Protein kinase C beta type (Homo sapiens) (UniProt P05771). The following applies: at 0.1 µM.
Experiment [7] shares this target. The following applies: at 1 µM.
Experiment [8] has as its target Protein kinase C eta type (Homo sapiens) (UniProt P24723). The following applies: at 0.1 µM.
For experiment [9] the target is unchanged. Conditions: at 1 µM.
Experiment [10] concerns the target Protein kinase C gamma type (Homo sapiens) (UniProt P05129). The following applies: at 0.1 µM.
The target is the same in experiment [11]. The following applies: at 1 µM.
Experiment [12] deals with T2, Protein kinase C iota type (Homo sapiens) (UniProt P41743).
T2 sequence (whole entry): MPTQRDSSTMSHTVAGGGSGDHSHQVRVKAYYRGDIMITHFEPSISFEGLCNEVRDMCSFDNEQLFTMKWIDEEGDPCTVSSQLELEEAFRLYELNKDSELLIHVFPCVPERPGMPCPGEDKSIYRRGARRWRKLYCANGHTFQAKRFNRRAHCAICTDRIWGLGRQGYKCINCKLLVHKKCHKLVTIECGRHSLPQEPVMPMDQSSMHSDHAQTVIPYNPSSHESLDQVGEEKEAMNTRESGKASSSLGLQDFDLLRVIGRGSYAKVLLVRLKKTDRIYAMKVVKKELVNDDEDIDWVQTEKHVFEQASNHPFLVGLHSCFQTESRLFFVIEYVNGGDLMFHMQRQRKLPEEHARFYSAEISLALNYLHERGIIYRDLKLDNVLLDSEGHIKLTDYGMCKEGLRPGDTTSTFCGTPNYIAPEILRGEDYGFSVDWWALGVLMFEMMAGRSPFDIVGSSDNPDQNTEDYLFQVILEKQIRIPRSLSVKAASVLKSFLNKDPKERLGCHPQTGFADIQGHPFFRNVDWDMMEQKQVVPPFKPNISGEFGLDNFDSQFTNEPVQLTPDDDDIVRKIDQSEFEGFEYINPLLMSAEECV
Conditions: at 0.1 µM.

The target of experiment [13] is T2, Protein kinase C iota type (Homo sapiens). The following applies: at 1 µM.
For experiment [14], the target named is Protein kinase C theta type (Homo sapiens) (UniProt Q04759). Conditions: at 0.1 µM.
Experiment [15] has the same target. The following applies: at 1 µM.
In experiment [16] the target is Protein kinase C beta type (Homo sapiens) (UniProt P05771). Conditions: at 0.1 µM. This is another data set of the same source.
Experiment [17] shares this target. The following applies: at 1 µM. This is another data set of the same source.
The target of experiment [18] is T3, Serine/threonine-protein kinase D1 (Homo sapiens) (UniProt Q15139).
T3 sequence (whole entry): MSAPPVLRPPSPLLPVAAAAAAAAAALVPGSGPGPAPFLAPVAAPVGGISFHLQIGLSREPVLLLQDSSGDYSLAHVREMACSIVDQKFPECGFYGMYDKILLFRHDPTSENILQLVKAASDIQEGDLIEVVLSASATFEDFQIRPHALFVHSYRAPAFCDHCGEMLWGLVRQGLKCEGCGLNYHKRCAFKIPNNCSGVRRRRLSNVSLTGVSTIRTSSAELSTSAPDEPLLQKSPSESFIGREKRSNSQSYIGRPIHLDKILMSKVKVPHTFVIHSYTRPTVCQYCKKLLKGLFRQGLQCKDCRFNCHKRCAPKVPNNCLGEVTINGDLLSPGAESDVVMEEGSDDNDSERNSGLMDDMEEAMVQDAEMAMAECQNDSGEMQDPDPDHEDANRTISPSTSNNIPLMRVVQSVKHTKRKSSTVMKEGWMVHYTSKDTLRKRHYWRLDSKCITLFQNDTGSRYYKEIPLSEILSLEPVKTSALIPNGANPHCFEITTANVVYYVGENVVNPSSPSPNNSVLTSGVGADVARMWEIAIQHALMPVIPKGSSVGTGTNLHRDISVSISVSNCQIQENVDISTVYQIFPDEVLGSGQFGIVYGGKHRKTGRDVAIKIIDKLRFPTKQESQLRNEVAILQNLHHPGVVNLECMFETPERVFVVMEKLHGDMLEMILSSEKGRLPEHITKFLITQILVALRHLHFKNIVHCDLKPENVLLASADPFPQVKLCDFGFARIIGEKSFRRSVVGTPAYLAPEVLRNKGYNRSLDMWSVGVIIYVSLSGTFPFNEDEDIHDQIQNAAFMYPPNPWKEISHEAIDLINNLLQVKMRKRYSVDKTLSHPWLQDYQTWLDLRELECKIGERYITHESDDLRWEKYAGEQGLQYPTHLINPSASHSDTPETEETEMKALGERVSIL
Conditions: at 0.1 µM.

Experiment [19] addresses T3, Serine/threonine-protein kinase D1 (Homo sapiens). Conditions: at 1 µM.
For experiment [20], the target named is T4, Serine/threonine-protein kinase D2 (Homo sapiens) (UniProt Q9BZL6).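 Note: reported percent inhibition values are means, part of the GSK PKIS kinase panel screen.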
T4 sequence (whole entry): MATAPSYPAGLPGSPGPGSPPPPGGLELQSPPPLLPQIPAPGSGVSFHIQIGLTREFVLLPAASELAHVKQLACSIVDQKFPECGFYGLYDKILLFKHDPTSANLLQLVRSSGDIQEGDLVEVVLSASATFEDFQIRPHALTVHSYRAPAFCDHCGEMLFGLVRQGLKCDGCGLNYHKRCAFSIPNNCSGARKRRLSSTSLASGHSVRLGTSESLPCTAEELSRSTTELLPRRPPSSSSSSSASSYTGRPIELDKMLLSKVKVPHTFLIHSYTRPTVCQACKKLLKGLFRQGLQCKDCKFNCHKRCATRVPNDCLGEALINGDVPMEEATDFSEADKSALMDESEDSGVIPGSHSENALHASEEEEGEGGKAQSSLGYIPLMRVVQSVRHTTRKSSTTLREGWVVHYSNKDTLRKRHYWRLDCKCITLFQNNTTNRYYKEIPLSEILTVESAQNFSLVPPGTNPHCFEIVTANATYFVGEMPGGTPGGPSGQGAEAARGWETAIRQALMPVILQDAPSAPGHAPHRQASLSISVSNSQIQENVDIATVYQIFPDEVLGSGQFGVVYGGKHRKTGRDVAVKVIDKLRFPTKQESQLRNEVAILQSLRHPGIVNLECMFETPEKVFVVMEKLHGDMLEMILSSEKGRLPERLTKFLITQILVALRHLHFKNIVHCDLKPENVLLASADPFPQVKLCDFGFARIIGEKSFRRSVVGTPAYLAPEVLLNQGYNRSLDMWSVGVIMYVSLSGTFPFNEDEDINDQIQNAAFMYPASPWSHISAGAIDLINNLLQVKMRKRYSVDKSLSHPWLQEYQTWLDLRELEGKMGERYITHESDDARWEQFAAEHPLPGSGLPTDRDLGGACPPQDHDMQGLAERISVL
The following applies: at 0.1 µM.

For orientation: inhibition means the drop in the measured response relative to a control, in per cent.

Protein kinase C beta type (Homo sapiens), sequence (P05771 2-671 limits assumed): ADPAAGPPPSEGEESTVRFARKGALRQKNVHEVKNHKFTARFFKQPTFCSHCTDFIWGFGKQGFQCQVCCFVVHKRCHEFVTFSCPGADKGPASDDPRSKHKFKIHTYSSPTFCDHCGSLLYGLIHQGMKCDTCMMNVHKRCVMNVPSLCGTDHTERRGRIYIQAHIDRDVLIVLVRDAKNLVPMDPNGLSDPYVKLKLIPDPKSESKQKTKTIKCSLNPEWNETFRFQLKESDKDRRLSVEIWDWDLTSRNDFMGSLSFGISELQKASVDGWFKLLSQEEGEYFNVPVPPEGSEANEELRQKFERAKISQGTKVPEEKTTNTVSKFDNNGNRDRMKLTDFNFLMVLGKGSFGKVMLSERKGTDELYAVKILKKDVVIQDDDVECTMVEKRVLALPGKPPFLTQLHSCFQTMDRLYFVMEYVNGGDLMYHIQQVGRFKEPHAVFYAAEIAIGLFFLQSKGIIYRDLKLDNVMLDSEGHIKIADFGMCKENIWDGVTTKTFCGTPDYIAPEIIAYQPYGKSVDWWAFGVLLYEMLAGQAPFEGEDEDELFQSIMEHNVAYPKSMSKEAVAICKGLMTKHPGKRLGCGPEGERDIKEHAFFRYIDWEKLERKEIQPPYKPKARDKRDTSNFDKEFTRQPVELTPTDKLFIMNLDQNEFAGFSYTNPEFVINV
Protein kinase C eta type (Homo sapiens), sequence (P24723 whole entry): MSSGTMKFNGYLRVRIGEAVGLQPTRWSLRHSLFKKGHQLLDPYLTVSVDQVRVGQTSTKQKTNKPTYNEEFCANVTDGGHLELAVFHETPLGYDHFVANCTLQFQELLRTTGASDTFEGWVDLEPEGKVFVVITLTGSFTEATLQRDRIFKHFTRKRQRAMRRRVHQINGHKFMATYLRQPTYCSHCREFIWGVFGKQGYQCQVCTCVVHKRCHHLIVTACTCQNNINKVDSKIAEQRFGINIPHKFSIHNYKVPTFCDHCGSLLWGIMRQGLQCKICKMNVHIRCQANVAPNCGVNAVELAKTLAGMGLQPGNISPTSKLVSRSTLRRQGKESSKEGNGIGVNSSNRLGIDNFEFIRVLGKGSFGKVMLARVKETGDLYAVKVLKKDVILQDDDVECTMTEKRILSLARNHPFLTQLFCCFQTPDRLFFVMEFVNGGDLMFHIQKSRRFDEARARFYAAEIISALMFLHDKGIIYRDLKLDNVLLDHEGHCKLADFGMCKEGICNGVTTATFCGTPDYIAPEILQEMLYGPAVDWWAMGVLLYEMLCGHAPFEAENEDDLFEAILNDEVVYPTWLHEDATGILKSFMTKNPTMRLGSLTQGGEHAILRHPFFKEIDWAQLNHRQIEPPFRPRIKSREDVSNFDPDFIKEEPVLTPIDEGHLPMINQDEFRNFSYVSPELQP
Protein kinase C theta type (Homo sapiens), sequence (Q04759 whole entry, looked up): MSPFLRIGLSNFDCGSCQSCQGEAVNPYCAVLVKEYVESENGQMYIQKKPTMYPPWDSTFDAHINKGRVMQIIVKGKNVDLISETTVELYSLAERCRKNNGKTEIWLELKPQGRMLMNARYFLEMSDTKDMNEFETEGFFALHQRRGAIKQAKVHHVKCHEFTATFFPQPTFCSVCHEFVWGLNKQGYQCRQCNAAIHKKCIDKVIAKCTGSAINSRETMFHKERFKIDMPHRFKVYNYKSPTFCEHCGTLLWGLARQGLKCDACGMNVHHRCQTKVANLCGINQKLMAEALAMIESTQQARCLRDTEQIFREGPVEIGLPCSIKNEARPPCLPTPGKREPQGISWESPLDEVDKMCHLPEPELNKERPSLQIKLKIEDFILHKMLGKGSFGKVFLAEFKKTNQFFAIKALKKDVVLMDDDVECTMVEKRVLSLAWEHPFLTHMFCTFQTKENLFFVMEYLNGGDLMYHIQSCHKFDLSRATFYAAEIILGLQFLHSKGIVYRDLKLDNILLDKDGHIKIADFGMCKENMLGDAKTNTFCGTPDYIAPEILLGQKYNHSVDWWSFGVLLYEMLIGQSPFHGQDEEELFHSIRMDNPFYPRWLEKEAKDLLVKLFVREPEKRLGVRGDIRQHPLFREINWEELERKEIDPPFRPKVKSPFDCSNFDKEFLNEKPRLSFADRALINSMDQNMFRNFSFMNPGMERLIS

In the case of `COC(=O)Nc1nc2cc(Oc3ccc(NC(=O)Nc4cccc(Br)c4)cc3)ccc2[nH]1`, the inhibition in [1] is 3.36%; in [2], 1.25%; in [3], 1.19%; in [4], 1.04%; in experiment [5], 1.61%; in [6], -0.97%. Further, the inhibition in [7] is 2.4%; in experiment [8], -0.37%; in experiment [9], 4.28%; in experiment [10], -0.79%; in experiment [11], 0.29%; in [12], 1.23%. For the same compound, the inhibition in [13] stood at 0.06%; in experiment [14], 1.7%; in experiment [15] it was 1.69%; in [16], 0.71%; in [17], 2.06%; in [18] it was 2.15%. For the same compound, the inhibition was found to be 4.31% in experiment [19] and 4.58% in experiment [20].

For `CCS(=O)(=O)c1ccc(OC)c(Nc2ncc(-c3cccc(OC)c3)o2)c1`, the inhibition in experiment [1] is 1.14%; in experiment [2] it was 1.07%; in experiment [3], 1.26%; in experiment [4] it was 1.39%; in experiment [5] it was 5.21%; in experiment [6] it was 0.07%. Further, the inhibition is -1.05% in [7]; -0.85% in [8]; 1.66% in experiment [9]; 2.11% in experiment [10]; 3.87% in experiment [11]; 1.8% in experiment [12]. The inhibition in experiment [13] was 3.38%; in experiment [14], 1.22%; in experiment [15], 0.3%; in experiment [16] it was 0.6%; in experiment [17], 2.93%; in experiment [18], 2.32%. For the same compound, the results for the inhibition in experiment [19] and in experiment [20] were 4.41% and 2.35%, respectively.

With `c1ccc(Cc2nc3ccc(Nc4ncnc5ccccc45)cc3[nH]2)cc1`, the inhibition worked out at 0.78% in [1]; 1.15% in experiment [2]; 2.76% in experiment [3]; 1.22% in experiment [4]; 4.52% in experiment [5]; 1.26% in experiment [6]. The inhibition in [7] was determined as 1.59%; in experiment [8], 2.55%; in experiment [9], 2.75%; in [10], 1.69%; in experiment [11], 2.9%; in experiment [12], 0.63%. For the same compound, the inhibition came to 0.68% in experiment [13]; 1.76% in experiment [14]; 2.47% in experiment [15]; 0.1% in experiment [16]; 0.12% in experiment [17]; 2.88% in experiment [18]. Further, the inhibition in experiment [19] was determined as 6.43%; in experiment [20], 2.49%.

For the compound `C[C@@H](Oc1cc(-n2cnc3ccc(OC[C@@H](O)CO)cc32)sc1C(N)=O)c1ccccc1Cl`, the inhibition in experiment [1] is 0.22%; in [2], -0.26%; in experiment [3], -0.61%; in [4] it was -0.25%; in experiment [5], 3.02%; in [6], -0.38%. The inhibition was 1.7% in experiment [7]; 0.53% in experiment [8]; 0.23% in [9]; -1.57% in [10]; -0.26% in [11]; -0.24% in experiment [12]. Moreover, the inhibition was 1.09% in experiment [13]; -0.9% in experiment [14]; 0.85% in experiment [15]; -1.05% in experiment [16]; 2.03% in experiment [17]; -1.17% in experiment [18]. Also, the inhibition in experiment [19] was found to be 0.36%; in [20], 0.81%.

With `Cc1ccc(NC(=O)CC2CC2)cc1-c1ccc(C(=O)NCC2CC2)cc1`, the inhibition in [1] is 1.84%; in experiment [2], 1.31%; in [3], 0.41%; in experiment [4], 0.78%; in [5], 1.96%; in experiment [6], -0.34%. Also, the inhibition in [7] is 2.08%; in experiment [8], 3.52%; in experiment [9], 4.84%; in [10], 2.09%; in experiment [11], 6.55%; in [12] it was 0.93%. For the same compound, the inhibition is -0.03% in experiment [13]; 2.09% in experiment [14]; 2.23% in experiment [15]; 1% in [16]; 2.35% in experiment [17]; 2.3% in [18]. For the same compound, the inhibition in [19] was 3.9%; in [20] it was 2.89%.

For the compound `NC(=O)c1sc(-n2cnc3ccccc32)cc1OCc1ccccc1Br`, the inhibition is 1.27% in experiment [1]; 1.4% in [2]; 4.48% in experiment [3]; 1.58% in [4]; 2.92% in experiment [5]; -0.55% in experiment [6]. For the same compound, the inhibition in [7] was 0.73%; in experiment [8], 5.09%; in [9] it was 2.7%; in experiment [10], 1.38%; in [11] it was 3.85%; in experiment [12] it was 1.56%. In addition, the inhibition in experiment [13] was -0.46%; in experiment [14], 1.86%; in experiment [15], 2.63%; in experiment [16] it was 1.02%; in experiment [17] it was 2.96%; in [18], 5.36%. For the same compound, the inhibition in [19] stood at 9.59%; in experiment [20], 7.73%.

As for `N#Cc1c(NC(=O)c2ccccc2F)sc2c1CCCC2`, the inhibition was -1.52% in experiment [1]; -0.5% in experiment [2]; 0.91% in [3]; -0.76% in experiment [4]; 1.15% in experiment [5]; 0.38% in experiment [6]. The inhibition in experiment [7] was 1.07%; in experiment [8] it was -2.89%; in experiment [9] it was 1.15%; in experiment [10], 0.73%; in experiment [11], 0.15%; in experiment [12] it was -1.48%. Moreover, the inhibition was -0.75% in experiment [13]; -0.76% in experiment [14]; -0.86% in [15]; -0.47% in [16]; 0.43% in experiment [17]; -1.42% in experiment [18]. The inhibition in [19] is 0.24%; in experiment [20], 0.84%.

For the origin of these results see ChEMBL document CHEMBL1961873, “Compounds: GSK PKIS; Assays: Nanosyn kinase panel” (2012).
